Here are results for 40 sequences from the supplement of paper PMC6555819.

The subject of this experiment is VDR:RXRa (NR concentration 270 nM, RXRa partner concentration 90 nM). In words: PBM binding z-score (relative to random genomic background probes); higher = stronger binding; sequences stand for … in GC…GCGATTGACAGCGTAGAATGAAGG
The protocol:
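Protein-binding microarray (Agilent 4x180K custom design, double-stranded 60-nt probes: 5' GC cap, 34-nt variable region, 24-nt constant primer region; full probe sequence given). Purified or IVT nuclear receptor:RXRα heterodimers (3:1 NR:RXRα, mostly 270:90 nM) or homodimers were incubated for 1 h in PBS with 2% milk and no ligand, then detected with Alexa488 antibodies. Fluorescence from o1-orientation probes (~5 replicates averaged) was converted to z-scores against 500 random hg19 background probes. Variable regions are seed direct-repeat (DR0–DR5) sites, all their single-nucleotide variants and half-site ablations.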
In turn, GCGACTGGGGCATCAGCAGGTTCCCATAACTTAA gave a PBM binding z-score of -0.515.
Sequence CCTCGGAGGACAACAGGAGGTCAGAGATGCCAGA came in with a PBM binding z-score of 2.29.
The same measure for TCTCGGAGGACACTAAGGTCAGAGCTTTCCAGAG: 3.31; for TCTAGCAGGGCAGAGGGTCACTCAAGAGGTACGG: 1.63; for CCTGCTGGGCCATTCAGAGGTCATTGATCATATG: 4.03.
In the case of CCTAGTTGGTCGAGGTCACACACGCTATAGGTAC, the PBM binding z-score stood at 4.8.
To GTACCAAGCTGAATAGGTCGTTGATGAGTAGGCG belongs -0.239; to ATAGCAAGGTGATCGTGAGGTCGTTGATACTAAC, 2.94; to CCGACTGGGGCAAGGATACCATAACGCACAGCCA, -0.596.
With TCGAGTAGGTTACCAATGGGGCATTCCGCTTTCT, the PBM binding z-score turned out to be 0.11.
TCGAGTAGGTTACGAATGGGGCATTCAGCTTTCT returned a PBM binding z-score of -0.137.
GCAGAGAGGTGAAACGCAGGTAACTCAGGGTGGC displayed a PBM binding z-score of 0.186.
To TCCAGCAGGCCAGAGGGTCACTCAAGAGGTACGG belongs 1.34; to CCAGACAGGTGTAAGGTAACTCAGTCTGGTACGC, 0.0147.
For ACAGGCAGGTGATGAAGGTAACTCAGGCTATCAT, the PBM binding z-score is -0.0607.
The same measure for ATACCAAGGTGATCGAGAGGTCGTTGATACTAAC: 3.02; for TCATATAGGTAAATGCTAGGTGAAATTCCGATCT: 0.761.
To CGAACTAGGTCATCCAGGACATTGAATACATTGA belongs 5.52; to CCTACTAGGCCACGAAAGGTCATTGATTCAGTGA, 4.42.
As for CCGAGTAGGTTATGGGGCGTTCAGGCAACGGTGA, the PBM binding z-score came to 0.0035.
The same measure for ACTATAAGTTGAGACGAGGGCAACCGATAGGTTG: 1.75; for AGTCAAACTTCATCTAGGTAACGTAAGATATGCT: -0.0435; for TAGCCTAGGTCATTCAGGGGCCAGTATAGAAAGC: 3.26.
The sequence TCGAGTAGGTTACCAGTGGGGCATTCAGCTTTCT showed a PBM binding z-score of 0.134.
GTACCCAGGTGAATAGGTCGTTGATGAGTAGGCG registered a PBM binding z-score of 0.54.
As for CCTACTGGGCCAAAGCTCATTGATTCCAATGCTC, the PBM binding z-score was -0.593.
ATCTCTAGGTAAAAAGTTCAGTGAAAGAGAGGAC: the PBM binding z-score was found to be 1.39.
Consider ACTAGCAGGCCAAGGGTCTCTCAAGATTAGTCCG, for which the PBM binding z-score is -0.657.
CGTCCAAGGTCAATGTCAGTGAAAGAGACTCGAA gave a PBM binding z-score of 3.45.
The same measure for CCTACTGGTCCACGAAAGGTCATTGATTCAGTGA: 4.24; for TCTAGTTAGTCAAAGGTCACACACTCGAAATGCG: 4.97.
To TAGCCTAGGTCATGCGGGCCACTATAGTGTCGGC belongs 3.58; to TCGGCTAGGTCAACGATGGTCAGCTAATCTGCTA, 1.73; to TAGCCTAGGTCATGCGGGCCAGTCTAGTGTCGGC, 2.82.
TCTTGTAGAGCAACAGGAGGTTAAGAAAGATCGA registered a PBM binding z-score of 0.0425.
CCTCCTGGGCCATCAGGTCATTGATATCAACGTT displayed a PBM binding z-score of 1.76.
In turn, GGTTACGGGTCAAAGGTTATAGCATGAATAGAAT came in with a PBM binding z-score of 5.46.
The same measure for CAAACTAGGTCAAAGGTCGAAGTCGAGCCAACCA: 5.03.
The same measure for CCTAGTTGGTCATGAGGTCACACACCGGATATGA: 4.97; for GGAACGAGGGCAAAGTTGATAGAATCTGTCGACG: 1.34.
